Experimental data reported in PubChem BioAssay (NCATS).
Results filed as inconclusive are left out. Where a call stands in place of a potency, no number is given. Active and inactive are the calls of the source. Calls come from the whole dose curve; as a rule, active = well fitted inhibition curve with a large enough effect; inconclusive = small, poorly fitted or top-dose-only effect; inactive = flat fitted curve, though single readings scatter.
Potency is the fitted concentration of half-maximal effect.

The molecules below were run on CP252 (assay: qHTS profiling for inhibitors of Plasmodium falciparum proliferation (AID 504749; note: nearly all actives have a fitted effect of over 60% in size)). Settings: P. falciparum in erythrocytes, SYBR Green DNA, 72 h; series mostly up to 28.7 µM.
Method in brief: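 Fluorescence of SYBR Green-bound parasite DNA, read at 485/535 nm, served as the growth measure. Infected erythrocytes were cultured with compound 72 h; artemisinin (0.29 uM) and DMSO wells defined the normalization range.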
With `CN(C)CCCSc1ccccc1NC(=O)/C=C/c1ccccc1` the Potency was “inactive”. `O.O.O.O.O.O.O.O=S(=O)([O-])[O-].[Co+2]` was tested, and the Potency was 11.2 µM (active). In the case of `CN1C(C(=O)Nc2ccccn2)C(=O)c2sc(Cl)cc2S1(=O)=O` (stereo not given), the Potency is reported as “inactive”. With `c1ccc2c(c1)OCC(CN1CCCCC1)O2` (stereo not given) the Potency was “inactive”. For `COc1ccc(C(=O)c2ccc(C)cc2)c(O)c1`, the Potency was “inactive”. In the case of `N=C(N)c1ccc(/C=C/c2ccc(C(=N)N)cc2O)cc1`, the Potency is reported as 15.8 µM (active). With `CCCOc1cc(N)ccc1C(=O)OCCN(CC)CC` the Potency was “inactive”. `Cc1ncc[nH]1` was tested, and the Potency was “inactive”. For `C[C@]12CCC(=O)C[C@@H]1CC[C@@H]1[C@@H]2CC[C@]2(C)C=CC[C@@H]12`, the Potency was “inactive”. With `CC(=O)Nc1ccc(NC(=S)NC(=O)c2ccc(C(C)(C)C)cc2)cc1` the Potency was “inactive”. With `COc1cc(C)c(/C=C/C(C)=C/C=C/C(C)=C/C(=O)O)c(C)c1C` the Potency was “inactive”. For `CCOC(=O)C1=C(COCCN)NC(C)=C(C(=O)OC)C1c1ccccc1Cl` (stereo not given), the Potency was “inactive”. `COc1ccc2c(=O)c(C)c(-c3ccccc3)oc2c1CN(C)C` was tested, and the Potency was “inactive”. With `Cc1c(C)c2c(c(C)c1OC(=O)CCC(=O)O)CC[C@@](C)(CCC[C@H](C)CCC[C@H](C)CCCC(C)C)O2` the Potency was “inactive”. In the case of `CCCCO`, the Potency is reported as “inactive”. `C[C@H](CCCC(C)(C)O)[C@H]1CC[C@H]2[C@@H]3CC=C4C[C@@H](O)CC[C@]4(C)[C@H]3CC[C@]12C` was tested, and the Potency was “inactive”. For `O=C(CCCN1CCN2CCCC2C1)c1ccc(F)cc1` (stereo not given), the Potency was “inactive”. `COC(=O)[C@@H](N)CS` was tested, and the Potency was “inactive”. With `O=C(O)CCC(=O)c1ccc(-c2ccccc2)cc1` the Potency was “inactive”. With `CC(C)=CCC/C(C)=C/C=C/C(C)=C/C=C/C(C)=C/C=C/C=C(C)/C=C/C=C(C)/C=C/C=C(\C)CCC=C(C)C` the Potency was “inactive”. With `Cc1cc(-c2ccc(N=Nc3c(S(=O)(=O)O)cc4cc(S(=O)(=O)O)cc(N)c4c3O)c(C)c2)ccc1N=Nc1c(S(=O)(=O)O)cc2cc(S(=O)(=O)O)cc(N)c2c1O` the Potency was “inactive”. `C[C@H](N)C(=O)N[C@@H](C)P(=O)(O)O` was tested, and the Potency was “inactive”. In the case of `Cc1ncc(C[n+]2csc(CCO)c2C)c(N)n1`, the Potency is reported as “inactive”. With `O=C(OCc1ccccc1)c1cccnc1` the Potency was “inactive”. In the case of `CC(C)NCC(O)COc1ccccc1-n1cccc1` (stereo not given), the Potency is reported as “inactive”. In the case of `Nc1ccc(N=Nc2ccccc2)c(N)n1`, the Potency is reported as “inactive”. In the case of `CCCc1nc(C(C)(C)O)c(C(=O)OCc2oc(=O)oc2C)n1Cc1ccc(-c2ccccc2-c2nn[nH]n2)cc1`, the Potency is reported as “inactive”. In the case of `CC(=O)Oc1cccc2c1C(=O)c1c(OC(C)=O)cc(C(=O)O)cc1C2=O`, the Potency is reported as “inactive”. In the case of `O=P(O)(O)OC[C@H](O)CO`, the Potency is reported as “inactive”. `C/C=C/C=C/C(=O)O` was tested, and the Potency was “inactive”. For `Cc1cc(C(=O)NCCc2ccc(S(=O)(=O)NC(=O)NN3CCCCCC3)cc2)no1`, the Potency was “inactive”. In the case of `CCC(=O)c1ccc2c(c1)N(CCCN1CCN(CCO)CC1)c1ccccc1S2`, the Potency is reported as 11.2 µM (active). With `O=C(OC1C[C@@H]2CC3C[C@H](C1)N2CC3=O)c1c[nH]c2ccccc12` (stereo not given in full) the Potency was “inactive”. `O=C(O)CC/C=C\CC[C@@H]1[C@@H](N2CCCCC2)[C@@H](O)C[C@@H]1OCc1ccc(-c2ccccc2)cc1` was tested, and the Potency was “inactive”. In the case of `CCN(CC)CCOc1ccc2nc(N(C)C)sc2c1`, the Potency is reported as “inactive”.
